Source: PubChem BioAssay AID2546 (National Center for Advancing Translational Sciences (NCATS), 2010)
Hit rate of the full screen: of about 310,000 compounds, about 11,000 (3.5%) were called active. A call without a number means that no potency is given here. Inconclusive results (about 8%) are left out. The sample as a whole holds a higher share of actives than the screen did. A number with no mark means an inactive call. Calls follow the shape of the dose curve; as a rule, active = well fitted inhibition curve with a large enough effect; inconclusive = small, poorly fitted or top-dose-only effect, or effect the other way; inactive = flat fitted curve, though single readings scatter.
Potency is read from the fitted curve at half-maximal effect.

Assay: VP16 counterscreen qHTS for inhibitors of ROR gamma transcriptional activity;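 also: Gal4-VP16 expression switched on by copper sulfate through the metallothionein promoter; nearly all actives have a fitted effect of over 50% in size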
Details: Drosophila S2 Gal4-VP16 UAS-luciferase, luminescence, 20 h; series mostly up to 53.6 µM
In the case of `CC(NC(=O)CCCC1CCCCC1)c1ccc(S(N)(=O)=O)cc1` (stereo not drawn), the Potency is reported as “inactive”. With `FC(F)(F)c1cccc(N/N=C/c2ccccc2)c1` the Potency was “inactive”. In the case of `O=C(Nc1ccnc(-c2ccncc2)n1)c1cccs1`, the Potency is reported as “inactive”. For `CCC1Oc2ccccc2N(CC(=O)NCCCN2CCN(CC)CC2)C1=O` (stereo not drawn), the Potency was “inactive”. In the case of `C/C(=N\Nc1nc(Nc2ccccc2)nc(N2CCOCC2)n1)c1cccs1`, the Potency is reported as “inactive”. With `C/C(=N\Nc1nncc2ccccc12)c1ccc(Cl)c([N+](=O)[O-])c1` the Potency was “inactive”. In the case of `CCOC(CNC(=O)C1CCN(S(=O)(=O)c2ccc3nc4c(c(C(=O)O)c3c2)CC(C)CC4)CC1)OCC` (stereo not drawn), the Potency is reported as “inactive”. With `Cc1cccc(N=C2NN=C(c3c[nH]c4ccccc34)CS2)c1` the Potency was 7.94 µM (active). In the case of `O=C(NCCN1CCOCC1)c1ccc(/C=C2\Sc3ccccc3N(Cc3ccc(F)cc3)C2=O)cc1`, the Potency is reported as “inactive”. In the case of `COc1ccc(Cl)cc1NC(=O)c1cccc(N2C(=O)C3CC=CCC3C2=O)c1` (stereo not drawn), the Potency is reported as “inactive”. In the case of `COc1cccc(-c2nnc(NC(=O)c3ccc(S(=O)(=O)N(CC(C)C)CC(C)C)cc3)o2)c1`, the Potency is reported as 0.355 µM (active). For `CCN(CC)CCOc1ccc2c(c1)C(=NNC(=O)c1ccccn1)c1cc(OCCN(CC)CC)ccc1-2`, the Potency was 10 µM (active). In the case of `CCOC(=O)c1c(-c2ccccc2)oc2ccc(OCC(N)=O)cc12`, the Potency is reported as “inactive”. For `Cc1onc(-c2ccccc2)c1C(=O)N=C(N)c1ccc(Cl)cc1`, the Potency was “inactive”. For `O=C(Cc1nc2ccccc2[nH]c1=O)c1ccc(Cl)cc1`, the Potency was “inactive”. In the case of `COc1ccc(-n2cc(-c3ccccc3)c3c(=S)nc[nH]c32)cc1`, the Potency is reported as 1.12 µM (active). In the case of `COc1cccc(-c2nc3n(n2)C(c2ccccc2Cl)C(C(N)=O)=C(C)N3)c1` (stereo not drawn), the Potency is reported as “inactive”. In the case of `COc1ccc(Cl)cc1CSc1ncn[nH]1`, the Potency is reported as “inactive”. For `CCc1cc(=O)oc2c(C)c(OCC(=O)N3CC[C@@]4(O)CCCC[C@H]4C3)ccc12`, the Potency was “inactive”. In the case of `COc1ccccc1-c1sc2ccccc2c1-c1ccc(C(C)=O)cc1`, the Potency is reported as “inactive”. With `Clc1ccc(-c2nnc(SCc3nc4ccccc4s3)o2)cc1` the Potency was “inactive”. In the case of `COc1ccc(OCC(O)CNCCNc2nccc(C(F)(F)F)n2)cc1` (stereo not drawn), the Potency is reported as “inactive”. With `COc1cc(OC)c2c(-c3cccc(-c4cccc(N)c4)c3)cc(=O)oc2c1` the Potency was 10 µM (active). With `COC(=O)c1ccc(OC(=O)c2cnccn2)cc1` the Potency was “inactive”. For `COc1ccc(-c2c(C)cc3oc(=O)cc(-c4ccccc4)c3c2C)cc1F`, the Potency was “inactive”. With `CCOc1ccc(CN2CCN(CCCc3ccccc3)C(CCO)C2)cc1` (stereo not drawn) the Potency was “inactive”. For `O=C(N/N=C/c1ccc(OCc2ccccc2)cc1)c1ccc(O)cc1`, the Potency was 11.2 µM (active). In the case of `CCSc1nnc(-c2cc3c(s2)-c2ccccc2CC3)o1`, the Potency is reported as 2.51 µM (active). For `COC(=O)c1ccc(NC(=O)Nc2ccc(C)cc2)cc1`, the Potency was “inactive”. In the case of `O=C(/C=C/c1ccc(Cl)cc1Cl)c1cccnc1`, the Potency is reported as 6.31 µM (active). For `NS(=O)(=O)c1cccc(NC(=O)CSc2nc3ccccc3n2-c2ccccc2)c1`, the Potency was “inactive”. In the case of `COc1ccc(C(=O)NC(=S)Nc2ccc(Cl)cn2)cc1OC`, the Potency is reported as 12.6 µM (active). With `O=C(Nc1ccccc1)Nc1nc2ccccc2s1` the Potency was “inactive”. For `COc1cccc(CNS(=O)(=O)c2ccc3c(c2)N(C(C)=O)CCS3)c1`, the Potency was “inactive”. For `COc1ccc(CNC(=O)CCCn2nc(C)c([N+](=O)[O-])c2C)cc1`, the Potency was “inactive”. In the case of `CCN1/C(=C/C(=S)Nc2ccccc2)Sc2ccccc21`, the Potency is reported as 12.6 µM (active). With `Cc1cc(C)nc(N/N=C/c2ccc([N+](=O)[O-])o2)n1` the Potency was “inactive”. With `CCc1ccc(OCC(=O)N(Cc2ccccc2)C2CCS(=O)(=O)C2)cc1` (stereo not drawn) the Potency was “inactive”. For `CCOc1ccc(C(=O)COC(=O)c2ccc(-n3cnnn3)cc2)cc1`, the Potency was “inactive”. With `COc1ccc(-c2nnc(SCC(=O)c3cccs3)o2)c(OC)c1` the Potency was “inactive”. For `CCCSc1nc2sc3c(c2c(=O)n1-c1ccc(OC)cc1)CCN(C)C3`, the Potency was “inactive”. With `COc1ccc(C(=O)CSc2nnc(-c3ccco3)o2)cc1` the Potency was “inactive”. In the case of `COc1ccc(NS(=O)(=O)c2cc(C(=O)Nc3ccccc3C(=O)O)ccc2C)cc1`, the Potency is reported as “inactive”. For `COc1cccc(/C=N/NC(=O)c2[nH]nc3c2CCc2ccccc2-3)c1O`, the Potency was 0.794 µM (active). In the case of `O=C1CCN(C(=S)NCCc2ccccc2)CC1`, the Potency is reported as “inactive”. With `CCOC(=O)COn1c(=O)c(-c2ccc(OCC)cc2)[n+]([O-])c2ccccc21` the Potency was “inactive”. With `C=CCn1c(SCc2csc(C)n2)nc2scc(-c3ccc(C)o3)c2c1=O` the Potency was “inactive”. With `C/C(=N\NC(=O)C(N)=O)c1ccc2c(c1)OCCO2` the Potency was “inactive”. For `COc1ccc(CN2CN(C(C)C)CSC2=S)cc1`, the Potency was “inactive”. For `O=C(/C=C/c1ccc(F)cc1)NCCNC(=O)/C=C/c1ccc(F)cc1`, the Potency was “inactive”. In the case of `CCOC(=O)c1cnc(-c2ccccc2)nc1Oc1ccc(C)cc1`, the Potency is reported as “inactive”. With `Cc1cc(=O)[nH]c(SCc2cccc(F)c2)n1` the Potency was “inactive”. For `CC(Oc1ccc(Cl)cc1Cl)C(=O)/C=C/N(C)C` (stereo not drawn), the Potency was “inactive”. For `NS(=O)(=O)c1ccc(Nc2nc(-c3ccccc3)cs2)cc1`, the Potency was “inactive”. For `COc1cc(C(=O)NCc2nnc(SCC(=O)Nc3nc4ccc(C)cc4s3)o2)cc(OC)c1OC`, the Potency was 3.16 µM (active). With `COCCNc1nc(-n2nc(C)cc2C)nc2sc3c(c12)CCCC3` the Potency was 3.16 µM (active). With `CCOC(=O)c1c(NC(=O)c2ccc(Br)o2)sc2c1CCCC2` the Potency was “inactive”. With `CN1C(=O)/C(=C/c2ccc(C(=O)NC3CCCC3)cc2)Oc2ccccc21` the Potency was “inactive”. With `Cc1cc(S(=O)(=O)c2cc3ccc(O)c(C)c3oc2=O)ccc1F` the Potency was “inactive”. For `Cc1c(Cl)c([N+](=O)[O-])nn1Cc1ccc(C(=O)N/N=C\c2cc(Cl)ccc2O)o1`, the Potency was 11.2 µM (active). With `CCOc1ccccc1OCCCNCc1ccccc1` the Potency was “inactive”. With `Oc1cccc(C2c3[nH]c4ccccc4c3CCN2Cc2cnn(-c3ccccc3)c2)c1` (stereo not drawn) the Potency was “inactive”. With `Cc1ccccc1-n1c(C)cc(/C=N/NC(=O)c2ccc(CN3CCOCC3)cc2)c1C` the activity, negative = inhibition was -2.91% [at 0.365 µM]. For `CC(=O)NCC(=O)N1CCCC(C(=O)c2ccc3c4c(cccc24)CC3)C1` (stereo not drawn), the Potency was “inactive”. In the case of `Cc1cccc(C)c1NC(=O)N1CC(C)OC(C)C1` (stereo not drawn), the Potency is reported as “inactive”. In the case of `COc1ccc(OCC(=O)Nc2ccc(N3CCC(C)CC3)cc2)cc1`, the Potency is reported as “inactive”. In the case of `Cc1cc2oc(=O)cc(CN3CCN(Cc4ccccc4)CC3)c2cc1C`, the Potency is reported as “inactive”. In the case of `CC(=O)Nc1cccc(NC(=O)c2c(-c3ccccc3)noc2C)c1`, the Potency is reported as “inactive”.
